Here are results for 54 compounds from ChEMBL document CHEMBL4513216, “Probing the Open Global Health Chemical Diversity Library for Multistage-Active Starting Points for Next-Generation Antimalarials” (ACS Infect Dis, 2020).

Each structure is given as a SMILES string. The whole screen tested about 69,000 compounds, of which about 8,600 (12%) showed an effect of 50% or more. Many of the other results were omitted from the sample, so strong results are more common in it than they were.

In this assay the test system is Plasmodium berghei. Put plainly: Screen against P. berghei liver stage (PbLuc), transformed with Luciferase, at 10uM. The assay is classed as functional, HepG2. Particulars: tested at 10 uM.
Turning to `O=S(=O)(Nc1ccc(Oc2ccc3c(c2)OCO3)cc1)N1CCCCC1`, the INHIBITION was 52.7%.

As to `Cc1ccc(NC(=O)N2CCCC2)c(OCC2CCCO2)c1` (centres undefined), the INHIBITION worked out at -8.11%.

Take `Cc1cc(O)n(-c2ccccc2Cl)c(=O)c1C#N`: the INHIBITION is on record as 50.4%.

As to `COCCN1C(=O)CCC12CCCN(Cc1nccs1)CC2` (centres undefined), the INHIBITION came out at 48.6%.

Take `Cc1cc(NCCS(C)(=O)=O)nc2ccccc12`: the INHIBITION is reported as 8.05%.

For `CCC(=O)NC(Cc1cc(N(C)C)nc(C2CC2)n1)c1ccccc1` (centres undefined), the INHIBITION was 33.8%.

As to `O=C1c2cccnc2OC(CN2CCOCC2)CN1C1CCC1` (centres undefined), the INHIBITION is -10.3%.

On to `Cc1n[nH]c(C)c1Sc1ccccc1NC(=O)N1CCOCC1`, for which the INHIBITION turned out to be 30.3%.

In the case of `Cc1ccc(C(=O)CN2C(=O)c3ccccc3CS2(=O)=O)c(C)c1`, the INHIBITION was 65.3%.

In the case of `c1cncc(-c2nnc([C@H]3CCN(CC4CCCCC4)C3)o2)c1`, the INHIBITION came to 55.9%.

As for `Cc1nnc(NCC2(c3ccccc3)CCOCC2)c(C#N)c1C`, the INHIBITION is given as 6.67%.

Consider `Cc1nc2c(c(NCCc3nc4c(s3)CCCC4)n1)CCNCC2`, for which the INHIBITION is 25.8%.

As for `CC(=O)N1CCn2c(-c3ccccc3)cnc2C12CCNCC2`, the INHIBITION is reported as 33%.

With `c1cc(C2CCN(c3ncnc4c3CCNCC4)CC2)ccn1`, the INHIBITION came out at 33.9%.

On to `CN(C)C(=O)c1cnc2n1CCN(Cc1ccncc1)C2`, for which the INHIBITION is listed as 24.1%.

Turning to `CC(C)c1ccc(-n2ncc(C(=O)N(C)C3CCN(C)CC3)c2N)cc1`, the INHIBITION amounted to -29%.

For `O=C(CCn1cnc2cc(F)c(F)cc21)N1CCN2CCCCC2C1` (centres undefined), the INHIBITION is listed as 23.4%.

For `COC(=O)N1CCc2ccc(NC(=O)c3cn(C)nn3)cc2C1`, the INHIBITION stood at -28.4%.

On to `Cc1cc(C)n(CC2CCCCN2C(=O)c2ccsc2)n1` (centres undefined), for which the INHIBITION was -3.2%.

Regarding `COCCn1c(-c2cccc(OC)c2)cnc1NC(=O)NC1CCCC1`, the INHIBITION was 13.5%.

In the case of `O=C(c1ccco1)N1C[C@H]2CCCN(Cc3ccoc3)[C@H]2C1`, the INHIBITION is reported as 44.3%.

Consider `Cc1c[nH]c(CN2CCCCC2CCn2cccn2)c(C)c1=O` (centres undefined), for which the INHIBITION was 51.8%.

`Cc1cnc(C(=O)N2CCOCC2c2ccccc2)cn1` (centres undefined): the INHIBITION is recorded as 43.6%.

As for `CCn1cc(CN2CCN(Cc3cc(C)cc(C)c3)C(=O)C2)cc1C#N`, the INHIBITION is given as -17.8%.

Regarding `O=C(CNC(=O)c1ccc(Cl)cc1)Nc1nccs1`, the INHIBITION came out at 14.5%.

Take `COc1ccc(F)c(NCc2ccc(C(=O)N(C)C)[nH]2)c1`: the INHIBITION is -22.6%.

With `CC(C)Cc1cc(C(=O)N2CC(OCc3ccccc3F)C2)n(C)n1`, the INHIBITION was 43.2%.

As to `COc1ccccc1C(C)N(C)Cc1nc2c(cnn2C)c(=O)[nH]1` (centres undefined), the INHIBITION is -75.245%.

For the compound `CCOc1ccc(CNCc2cccnc2N(C)C)cc1`, the INHIBITION is reported as 39.7%.

Take `Cc1c(NCC(C)(C)C)cccc1C(=O)NCc1ncnn1C`: the INHIBITION came to -30.1%.

Regarding `Cc1cccc(C(=O)NCc2ccccc2)n1`, the INHIBITION is 21%.

Regarding `Cc1cnn(CCNCc2ccc(S(C)(=O)=O)cc2)c1`, the INHIBITION came out at -13.1%.

With `CC(C)Oc1ncnc2c1CCN(Cc1ccc(F)cc1)CC2`, the INHIBITION was determined as 60.3%.

Turning to `COc1cccc(CN2CCc3nc(C(=O)NCC(C)C)sc3CC2)c1`, the INHIBITION is 84.5%.

Regarding `CC(C)(C)Nc1c(C2CCN(C(=O)C(C)(C)C)CC2)nc2ccccn12`, the INHIBITION is 30.3%.

Turning to `CS(=O)(=O)N1C[C@H]2CCC[C@@]2(COc2ccccn2)C1`, the INHIBITION stood at 33%.

Regarding `Cc1ccc2oc([C@H]3CCN(Cc4ccccc4)C3)nc2c1`, the INHIBITION was found to be 22.3%.

On to `Cc1ccsc1C(=O)N1CCC2(CC1)C(=O)N(C)CCN2CC1CC1`, for which the INHIBITION is given as 4.08%.

Regarding `Cc1ccc(N2CCc3sc(C(=O)N4CCOCC4)cc32)nn1`, the INHIBITION was found to be -34%.

Consider `CCc1cnc(N2CCCC(CCC(N)=O)C2)nc1` (centres undefined), for which the INHIBITION is recorded as 17.9%.

With `CCc1nc(-c2ccc(NC(=O)N3CCCC3)cc2)no1`, the INHIBITION is given as -81%.

On to `Cc1n[nH]cc1CNC1CCN(c2ccccc2)CC1`, for which the INHIBITION came to 49.9%.

With `CCc1ncnc(N2CCOCC2C2CC2)c1F` (centres undefined), the INHIBITION is given as 57.5%.

As for `O=C(CN(CC1CCC1)CC(F)(F)F)N1CCOCC1`, the INHIBITION was found to be 22.6%.

Consider `COc1cc(C(=O)NS(=O)(=O)c2cccc(C#N)c2)cc(OC)c1C`, for which the INHIBITION is 22.3%.

As for `CC(C)(C)NC(=O)COc1ccc(CNCCOc2ccccn2)cc1`, the INHIBITION is 18.6%.

Regarding `O=C(COc1cccc(Cl)c1)N1CCOCC(O)(CN2CCCC2)C1` (centres undefined), the INHIBITION amounted to -18.9%.

`COCCC(=O)N1CCc2nc(N3CCOCC3)nc(NC(C)C)c2C1`: the INHIBITION worked out at 76.5%.

Regarding `CN(Cc1nc(N)c2ccccc2n1)CC1CCCN1c1cccnn1` (centres undefined), the INHIBITION stood at 11.8%.

With `CC(NC(=O)NCCC1=CCCCC1)c1nncn1C` (centres undefined), the INHIBITION is recorded as 15.7%.

For `Cc1ccc(C(=O)NS(=O)(=O)c2cc(Br)ccc2C)c(=O)[nH]1`, the INHIBITION was 25.6%.

On to `CCOc1ccc(NC(=O)N2CCOC(C(N)=O)C2)cc1Cl` (centres undefined), for which the INHIBITION is listed as -16.9%.

Turning to `c1ccc(-c2noc(CCCN3CCCC3Cn3cccn3)n2)cc1` (centres undefined), the INHIBITION is reported as 45.7%.

As to `O=C(COCc1ccccc1Cl)Nc1ccnn1CC1CCOC1` (centres undefined), the INHIBITION is on record as 42.1%.
